# Compound activity from PubChem.
# MEX-5 binding: C. elegans MEX-5 TCR-2 RNA binding activity; Q9XUB2; MEX-5/FITC-TCR2 RNA binding, fluorescence polarization; hits give low values; activity score (negative = inhibition of binding), % at 10 µM; 300,000 tested, 0.38% active; AID 1832;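 active = inhibition past about -25% in most replicates, and total fluorescence under double the plate's negative control median, limit read from the data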;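 note: 0% = DMSO and -100% = 5 µM competing unlabeled TCR2 RNA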
# EBV gp42 inh: blocks Epstein-Barr virus glycoprotein 42 binding. inhibition, % (tested at 21.74 µM). Fluorescence polarization binding assay, mP read-out. Q1HVG2. AID 1085. 220,000 tested, 0.42% active; in the data active = inhibition above about 50%
# GLD-1 TGE inh: GLD-1-TGE RNA interaction inhibition (C. elegans); Q17339; purified GLD-1 + fluorescein TGE RNA, fluorescence polarization; inhibition, % at 5.96 µM; 320,000 tested, 0.44% active;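 active = percent inhibition above a per-plate cutoff, the plate mean of test compounds plus 3 SD, cut at about 30% in these data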;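 note: 0% = DMSO wells with GLD-1 and probe and 100% = wells lacking GLD-1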
# MCL1 BIM primary: disrupts human MCL1 binding to BIM-BH3 peptide; GST-MCL1 / FITC-Bim-BH3 fluorescence polarization; inhibition, % at 10.9 µM; 320,000 tested, 0.68% active;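 active = inhibition above the mean inhibition of all tested compounds plus 3 SD, set per campaign, cut at about 40% in these data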;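 note: 0% = DMSO wells and 100% = unlabeled Bim-BH3 peptide control; higher means more loss of mP so more displacement of Bim peptide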
# Target sequence (Q07820 whole entry, looked up): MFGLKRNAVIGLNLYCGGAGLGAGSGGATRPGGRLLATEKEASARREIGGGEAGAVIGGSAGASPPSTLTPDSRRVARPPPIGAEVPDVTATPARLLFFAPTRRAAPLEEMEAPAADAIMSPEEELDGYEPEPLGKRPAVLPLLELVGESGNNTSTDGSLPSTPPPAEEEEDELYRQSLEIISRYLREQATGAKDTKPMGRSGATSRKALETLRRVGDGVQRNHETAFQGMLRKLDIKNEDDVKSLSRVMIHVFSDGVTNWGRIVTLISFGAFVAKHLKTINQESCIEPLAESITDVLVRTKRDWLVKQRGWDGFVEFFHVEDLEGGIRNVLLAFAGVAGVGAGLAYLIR
# Bcl-xL primary: Bcl-xL (human) inhibition. 320,000 tested, 0.7% active. GST-Bcl-xL / FITC-Bim BH3 peptide fluorescence polarization. inhibition, % at 10.9 µM;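 active = inhibition above the mean of all tested compounds plus 3 SD, cutoff set per campaign, cut at about 30% in these data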;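 note: 0% = DMSO wells and 100% = unlabeled Bim-BH3 peptide competitor; inhibitors lower millipolarization by displacing the labeled peptide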
# E coli Lon inh: inhibitors of E. coli Lon protease; purified E. coli Lon protease, fluorescence polarization; 360,000 tested, 0.42% active; P0A9M0; inhibition, % at 7.94 µM; in the data active = inhibition above about 13%, passing the limit was not always enough;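 note: 0% = enzyme with probe and DMSO and 100% = no enzyme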
# E coli Lon conf: E. coli Lon inhibition confirmation; shares compounds with E coli Lon inh; purified E. coli Lon, fluorescence polarization; inhibition, % at 7.94 µM; 1,400 tested, 31% active; AID 602230; in the data active = inhibition above about 16%;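 note: 0% = enzyme with probe and DMSO and 100% = no enzyme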
# * hit, by the source's call; · = no result given; + = active, no number. Only some compounds are listed: those with a hit (about 1.5% of all), similar ones and a draw of the others.
SMILES,MEX-5 binding,EBV gp42 inh,GLD-1 TGE inh,MCL1 BIM primary,Bcl-xL primary,E coli Lon inh,E coli Lon conf
Cc1cccc(NC(=O)C2CC(=O)N(Cc3ccccc3)C2)n1 (stereo not drawn),3,·,2,-2,6,-4,·
O=C(c1ccc(Cl)cc1)[C@@H]1[C@@H]2C(=O)N(c3ccccc3)C(=O)[C@@H]2C2c3ccccc3C=NN21 (stereo partly drawn),1,-26,8,11,20,-24,·
Cc1oc2ccc(O)cc2c1C(=O)c1ccccc1,-1,·,0,-7,-2,-2,·
CCOc1ccccc1OCC(=O)NN=C1CCCC(=O)C1,·,·,0,·,·,36*,4
COc1ccccc1-c1ccc2c(c1)C(C)(Cc1ccc(F)c(Cl)c1)C(=O)N2 (stereo not drawn),·,·,·,·,·,16*,-8
Cc1cccc(C=Nc2ccc3c(c2)oc2ccccc23)c1O,0,-9,-27,5,6,-10,·
NC(=O)C1=C[C@@H](C2CCCCC2)C[C@@H](OCCCCO)O1,-1,-3,6,1,2,4,·
Cc1nnc(N2C(=O)C(O)=C(C(=O)c3ccco3)C2c2cccc3ccccc23)s1 (stereo not drawn),-8,41,21,25,26,-19,·
Oc1ccc2c(c1)OCC1(O)Cc3cc(O)c(O)cc3C21 (stereo not drawn),·,·,·,·,·,+,+
COc1cc(/C=N/NC(=O)C2=NNC(=O)C2C)ccc1O (stereo not drawn),-18,-8,4,3,8,-4,·
CN1CCN(C(c2ccc(F)cc2)c2ccc3cccnc3c2O)CC1 (stereo not drawn),·,·,·,·,·,26*,-3
Cc1noc(-c2ccccc2)c1NC(=O)Nc1ccc2nc([C@H]3C[C@H](O)[C@@H](CO)O3)[nH]c2c1,·,·,·,·,·,17*,2
O=C(Cc1c(F)cccc1Cl)Nc1ccccc1-c1ccccc1,0,·,2,9,5,20*,-26
Oc1cc(CNCc2ccccc2)c(O)cc1CNCc1ccccc1,·,·,·,·,·,52*,12
CCc1ccc2nc(SCC(=O)Nc3ccccc3N3CCOCC3)c(C#N)cc2c1,0,-4,-12,-6,1,5,·
COCCn1nc2cc(C(=O)NCc3cc(C(F)(F)F)cc(C(F)(F)F)c3)ccc2c1OC,0,-12,1,4,3,21*,-8
COc1cccc(OC)c1C(=O)NNC(=O)c1cccc(COc2ccc3c(c2)CCC3)c1,-4,23,5,-1,0,15*,-1
CCOc1ccc(C2C(C#N)=C(N)Oc3cc(C)n(Cc4ccco4)c(=O)c32)cc1OC (stereo not drawn),-3,-9,2,14,7,-6,·
COc1ccc(OCCN2CCC(C(=O)NC(c3ccc(F)cc3)c3ccc4ccccc4n3)CC2)cc1 (stereo not drawn),·,·,·,·,·,24*,-16
Cc1ncc(C(O)c2ccc(N(C)C)cc2)n1Cc1ccccc1 (stereo not drawn),·,·,·,·,·,-1,·
COc1cc(OC)cc(C(=O)OCc2cc3ccccc3[nH]c2=O)c1,2,-1,4,6,6,23*,-4
COCC(C)(C)COS(N)(=O)=O,1,·,0,-2,-1,4,·
Cc1nc2cc(NC(=O)N3CCN(c4ccccn4)CC3)ccc2o1,1,-1,9,2,-2,2,·
Cc1ccc(-c2nc(NCC3CCCO3)sc2C)cc1 (stereo not drawn),0,0,8,1,-2,-9,·
OCCC1CN(C2CCC2)CCN1Cc1ccc(F)c(F)c1 (stereo not drawn),-2,·,6,-6,3,2,·
O=C(C1CCC(=O)N(C2CC2)C1)N(CCO)Cc1ccccc1 (stereo not drawn),-1,·,-3,-10,5,47*,0
Cc1cc2cc(NC(=O)c3ccco3)ccc2[nH]1,0,-4,-4,4,5,1,·
CCC(C)NC(=O)Cn1cnc2sc(C)c(S(=O)(=O)N3CCCCC3)c2c1=O (stereo not drawn),0,·,10,3,2,-8,·
Cc1cc(C)nc(N2CCCC(CCC(=O)NCc3ccc(F)c(F)c3)C2)n1 (stereo not drawn),2,-1,-2,-2,-1,-3,·
NC(=O)CN1CCN(CCN2C(=O)c3cccc4cccc(c34)C2=O)CC1,1,·,13,12,12,9,·
